Bioassay records from PubChem BioAssay.
DT40 TDP1 no CPT = qHTS for Inhibitors of human tyrosyl-DNA phosphodiesterase 1 (TDP1): qHTS in cells in absence of CPT; Potency, µM (doses to about 46.2 µM), without a hit: at the top dose activity change, negative = growth inhibition, usual class: inhibitors; DT40 Tdp1-/- hTDP1 cells, no CPT, ATP luminescence, 48 h; 15% of 420,000 active; AID 686978, 2013; further: potency means the concentration at half of the fitted maximal effect; nearly all actives have a fitted effect of over 55% in size
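DT40 Tdp1-/-;hTDP1 cells, no CPT (DMSO vehicle only), 400 cells/well; compounds pin-transferred; ≥48 hr, 37 °C; CellTiter-Glo 30 min RT dark, luminescence read.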
IL1B secr inh = inhibitors of inflammasome signaling (IL-1 beta secretion); THP-1 LPS/ATP IL-1B secretion, AlphaLISA, 16 h; stronger effect = lower value; activity change, % at 57.5 µM; 4.7% of 360,000 active; in the data active means activity change below about -50%; inconclusive means mostly about -30% to -49%
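THP-1 cells pretreated 1 hr with compounds (up to 57.5 uM final), then stimulated with LPS (250 ng/mL final) plus ATP (1.25 mM final); secreted IL-1B measured by AlphaLISA after 16 hr, decreased signal indicating inhibition.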
HT1080 IDH1KD tx = kills HT-1080 cells with IDH1 knockdown. HT-1080 IDH1 knockdown viability, ATP luminescence, 48 h. Potency, µM (series often up to 46.1 µM), without a hit: top-dose activity, negative = toxicity, hits mostly cytotoxic. 2% of 360,000 active. AID 686971;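 further: potency means the concentration at half of the fitted maximal effect; 0% = DMSO wells and -100% = cell-free medium wells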
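Luminescent ATP read-out (CellTiter-Glo, 10 min at room temperature) after 48 h compound exposure at 37 °C gave viability of IDH1-knockdown HT-1080 cells. Activity was normalised to DMSO and cell-free wells, then fitted as concentration-response curves.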
TDP1 cell CPT = growth inhibition of DT40 Tdp1-/-;hTDP1 cells with camptothecin (screen for TDP1 inhibitors) | Potency, µM (highest dose often 46.2 µM), without a hit: top-dose activity change, negative = growth inhibition, hits mostly inhibitors | 12% of 420,000 active | chicken DT40 Tdp1-/-;hTDP1 cells + 20 nM CPT, ATP luminescence, 48 h; further: potency means the concentration at half of the fitted maximal effect; nearly all actives have a fitted effect of over 55% in size
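Chicken DT40 Tdp1-/- cells complemented with human TDP1, 400 cells/well, exposed to compounds plus 20 nM camptothecin for at least 48 h at 37 C; viability read as ATP content by CellTiter-Glo luminescence.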
uPA surface inh = cell surface uPA generation inhibition; Potency, µM (series often up to 38.3 µM), for inactives: top-dose activity change, negative = inhibition, most hits filed as inhibitors; 0.31% of 330,000 active; cell surface uPA generation assay, qHTS; AID 540303; active means well fitted inhibition curve with a large enough effect; inconclusive means small, poorly fitted or top-dose-only effect; inactive means no such curve, though single readings can be large or run the other way; tested in mouse RAW 264.7 cells; further: potency means the concentration at half of the fitted maximal effect; nearly all actives have a fitted effect of over 55% in size
HT1080-NT tox = kills 2HG-producing HT-1080-NT fibrosarcoma cells | HT-1080-NT fibrosarcoma viability, CellTiter-Glo ATP luminescence, 48 h | 1.6% of 360,000 active | Potency, µM (top dose mostly 46.1 µM), inactives show top-dose activity, negative = less viability, hits mostly cytotoxic;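 further: NT is the 2HG producing partner of a matched IDH1 knockdown line; potency means the concentration at half of the fitted maximal effect; 0% = DMSO-treated cells and -100% = media-only wells without cells; nearly all actives have a fitted effect of over 55% in size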
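Fibrosarcoma NT cells, 750 per well in 5% FBS RPMI, were exposed to compound for 48 hours. Viability: CellTiter-Glo luminescence.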
An asterisk follows results filed as active; ? = inconclusive; · = no result given; ! = a repeat was not active; [ ] = remark or other dose. Hits are enriched below; roughly 19% of the tested compounds scored in any of these assays. Unless noted, the call rests on the fitted dose curve; in most records, active means well fitted curve in the direction sought with a large enough effect; inconclusive means small, poorly fitted or top-dose-only effect, or another doubt; inactive means no such curve, though single readings can be large; an effect the other way counts as inactive or inconclusive. Unless noted, on the % scale 0 is the no-effect control and ±100 the full control effect.

SMILES	DT40 TDP1 no CPT	IL1B secr inh	HT1080 IDH1KD tx	TDP1 cell CPT	uPA surface inh	HT1080-NT tox
CNC[C@@H]1OCc2ccccc2-c2ccccc2C(=O)N([C@H](C)CO)C[C@@H]1C	1.2%	2.6	11.9%	-7.1%	·	6.3%
CCCCOc1ccc(C(=O)N2CCC(c3nc4ccccc4o3)CC2)cc1	13µM*	·	·	?	·	·
Cn1nnnc1SCC(=O)Nc1cc(S(=O)(=O)N2CCCCC2)ccc1Cl	23.1µM*	-5.2	-1.7%	18.4µM*	-7.3%	-4.7%
CCC(=O)N1CCCc2cc(S(=O)(=O)N3CCC(C(=O)Nc4ccccc4CC)CC3)ccc21	?	·	·	25.9µM*	·	·
CCc1nc2c(OCCOc3ccc(F)cc3)cccn2c1N(C)C(=O)c1ccc(OC)cc1	?	-23.6	8.0%	?	·	-9.1%
COc1ccc(C(O)c2ncc(-c3ccccc3)[nH]2)c(OC)c1 (configuration not stated)	-16.6%	-5.1	8.8%	-22.3%	·	4.7%
C[C@H](NC(=O)c1ccccc1)C(=O)OCC(=O)Nc1ccc(Cl)cn1	-26.1%	13.6	8.0%	-9.4%	·	5.6%
O=C(NCCc1ccccc1)c1coc(=O)c(Br)c1	0.581µM*	-98.8*	23.1µM*	0.82µM*	-10.9%	20.6µM*
CC(=O)Nc1ccc(-c2ccnc3c2CC(C)(C(=O)Nc2ccc4c(c2)OCO4)O3)cc1 (configuration not stated)	?	-51.5*	?	18.4µM*	·	?
COCc1cc(C)nc2sc3c(c12)NC(c1ccc(O)cc1)N(c1ccc(C)cc1)C3=O (configuration not stated)	18.4µM*	·	·	18.4µM*	·	·
O=C(O)COCCN1CCN(C(c2ccccc2)c2ccc(Cl)cc2)CC1 (configuration not stated)	14.6µM*!	1.0	3.4%	?	-1.0%	-5.7%
CCOc1ccccc1-c1noc(CCCC(=O)Nc2cccc(C(F)(F)F)c2)n1	18.4µM*	·	·	18.4µM*	·	·
CC[n+]1c(C=C2C=C(C)OC(C)=C2)sc2ccccc21	0.0326µM*	-94.8*	?	0.0052µM*	-17.5%	?
CCc1ccc(-n2c(=O)c3c(C)c(C)sc3n(CC(=O)NCC3CCCO3)c2=O)cc1 (configuration not stated)	?	1.4	-1.2%	9.4%	-1.3%	0.0%
CSc1ncc(Cl)c(C(=O)Nc2nc3ccc(F)cc3s2)n1	4.0%	·	·	1.4%	·	·
Cn1c(-c2ccccc2[N+](=O)[O-])[n+](C)c2ccccc21	5.8µM*	69.3	?	13µM*	-0.5%	-7.4%
COc1ccc(CNc2nc(-c3ccccc3)nc3ccccc23)cc1OC	?	-62.2*	-28.2%	-2.6%	2.8%	?
CCc1ccccc1NC(=O)C(=O)NCC(c1cccnc1)N1CCN(c2ccccc2F)CC1 (configuration not stated)	14.6µM*	·	·	?	·	·
C/C(=N\NC(=S)Nc1c(C)cccc1C)c1cc2ccccc2o1	2.06µM*	5.6	-19.4%	3.26µM*	14.3%	-9.5%
O=C(COc1ccc(-c2nnc(N3CCCCC3)c3ccccc23)cc1)N1CCCCC1	16.4µM*	-17.2	?	?	-3.2%	-23.3%
COc1cccc(C=NCCCN=Cc2cccc(OC)c2O)c1O	10.2%	0.0	-5.2%	-6.5%	1.3%	-1.5%
COc1ccc(COC(=O)c2cccc(S(=O)(=O)N3CCN(C(C)=O)CC3)c2)cc1	20.6µM*	8.2	-8.7%	?	-18.9%	-2.1%
CS(=O)(=O)Nc1cccc(-c2cc(NC=O)c3ncc(-c4ccc(F)c(Cl)c4)n3c2)c1	14.6µM*	41.8	?	9.2µM*	·	?
Cc1ccc(C(=O)CNc2ccc(C)c(Cl)c2)cc1	-2.3%	0.0	0.6%	?	-2.6%	-2.5%
COc1cc2c(cc1NC(=O)C(c1ccccc1)c1ccccc1)CCCC2	11.6µM*	4.8	-2.9%	?	-2.3%	0.4%
SMILES	DT40 TDP1 no CPT	IL1B secr inh	HT1080 IDH1KD tx	TDP1 cell CPT	uPA surface inh	HT1080-NT tox
Cc1nn(-c2ccc(Cl)cc2)c2[nH]c(CCl)cc(=O)c12	?	15.5	-16.2%	-7.0%	2.9%	-0.9%
CCn1cc(C(=O)NCCc2ccc(C)cc2)c(=O)c2cc(S(=O)(=O)N3CCCCC3)ccc21	-9.5%	·	·	-10.2%	·	·
O=C(Nc1nc2ccccc2n1CCOc1ccccc1)c1ccco1	14.6µM*	-16.4	-24.8%	14.6µM*	-10.4%	-17.4%
CNC(=S)NN=C(C)CCCC(C)=NNC(=S)NC	0.0206µM*	-104.8*	20.1%	0.164µM*	2.5%	11.0%
CCOc1cc(-c2nc3c(c(CC)nn3-c3ccccc3)c3cc(OC)c(OC)cc23)ccc1O	?	·	·	3.26µM*	·	·
O=C(c1ccc(F)cc1Cl)N1CCN(S(=O)(=O)c2cccs2)CC1	-20.2%	-5.2	-10.4%	-17.3%	2.3%	-6.0%
CC1C(=O)N2CCCc3cc(NC(=O)C(=O)NCc4ccccn4)cc1c32 (configuration not stated)	-8.7%	14.1	-3.6%	-21.4%	-14.7%	-2.4%
CCOC(=O)c1cnc2c(C)cccc2c1NCc1ccco1	-18.6%	-18.6	-16.8%	-25.2%	-12.4%	-1.3%
Cn1c(=O)c2c(nc(CN3CCN(c4cccc(Cl)c4)CC3)n2CCc2ccccc2)n(C)c1=O	10.3µM*	-25.9	-24.9%	13µM*	-1.0%	-28.4%
NC1=NC[C@@H](CC2CCCCC2)N1CCc1cc(C(F)(F)F)cc(C(F)(F)F)c1	3.66µM*	-108.7*	?	3.26µM*	-16.1%	-1.3%
O=C1c2[nH]nc(-c3ccccc3O)c2C(c2cccc(Br)c2)N1Cc1ccncc1 (configuration not stated)	1.16µM*	·	·	2.91µM*	·	·
COc1ccc2oc(C(=O)OC(C)C(=O)N3C(C)CCCC3C)c(C)c2c1 (configuration not stated)	20.6µM*	7.5	-16.2%	?	-2.4%	0.0%
CCC(=O)N1CCc2cc(S(=O)(=O)NC(C(=O)NCCc3cccc(C)c3)C(C)C)ccc21 (configuration not stated)	-16.5%	·	·	-8.5%	·	·
Cc1ccccc1OCC(=O)N1CCCc2ccccc21	?	7.8	0.3%	2.0%	-5.4%	26.4%
